Results on 95 compounds are retold here after PubChem BioAssay AID1347041 (National Center for Advancing Translational Sciences (NCATS), 2019).

Values joined by “and” are separate entries in the source; they are usually repeats but may differ in a detail not shown here. Equal entries are not always repeated. Hit rate of the full screen: of about 480,000 compounds, about 740 (0.15%) were called active. Rule as the data show it: active = activity change below about -30%; inconclusive = mostly about -25% to -30%; inactive = weaker than that. Only a selection was taken, and actives are over-represented in it overall. The source holds several records for some structures; these can differ, active in one and inactive in another.

The assay concerns the target L-lactate dehydrogenase A chain (Homo sapiens) (UniProt P00338). Kind of assay: qHTS assay for inhibitors of human lactate dehydrogenase. Also: values are at about 110 or 230 µM. To be noted: purified LDHA, NADH/diaphorase-resazurin fluorescence; stronger effect = lower value. From the text: LDH is a key glycolytic enzyme that catalyzes the final step in the glycolytic pathway, reducing pyruvate to lactate and regenerating NAD+ equivalents necessary for continued glycolysis. LDHA has been linked to the carcinogenesis and malignancy in numerous forms of cancers and many other diseases. Consequently, both pharma and academia have invested in significant research efforts to identify small molecule therapeutics. Such attempts have been stalled or abandoned due to limited success in discovering potent and drug-like inhibitors that can be utilized to validate LDHA in vivo as a drug target, a necessary step toward advancing such a molecule towards the clinic Towards this goal we designed and performed a quantitative high-throughput screening (qHTS) campaign to discover novel compounds that are potent inhibitors of LDHA enzyme activity and cancer cell line growth.
The assay was optimized to 1536-well plates. Briefly, 3 µL of human lactate dehydrogenase 5 (#A38558H, Meridian Life Science, Inc., Memphis, TN) in LDH assay buffer (200 mM Tris HCl pH 7.4, 100 microM EDTA and 0.01% Tween-20) was added to a black solid bottom 1536-well assay plate (Greiner Bio-One) using a BioRAPTR FRD dispenser (Beckman Coulter, Brea, CA). A 1536-well pintool dispenser outfitted with 20 nL pins (Wako Automation, San Diego, CA) was used to transfer 23 nL of DMSO-solubilized compound (both library and vehicle controls) to each 1536-well assay plate. Following compound transfer, 1 µL of substrate solution containing NADH and sodium pyruvate (Sigma-Aldrich, St. Louis, MO) in LDH assay buffer was dispensed via BioRAPTR FRD to initiate the reaction. Final concentrations in the 4 microL reaction volume were 2 nM LDHA enzyme, 0.06 mM NADH and 0.2 mM sodium pyruvate. Following a 5 minute incubation period at room temperature, 1 µL of detection reagent (C. kluyveri diaphorase (Sigma-Aldrich) and resazurin sodium salt (Sigma-Aldrich) in LDH assay buffer) was added to a total volume of 5 µL. Final concentrations of detection reagents were 0.133 mg/mL diaphorase and 37 µM resazurin. Plates were immediately transferred to a ViewLux microplate imager (PerkinElmer, Waltham, MA), and any resulting resorufin fluorescence was measured (ex540, em590 nm) at 0 and 20 minutes. Fluorescence was normalized using enzyme-free and DMSO-treated control wells on each plate.
In general terms: In qHTS, concentration-response curves come from the screen itself.
With `Cc1c(CC(=O)NCCCN2CCOCC2)c(=O)oc2cc(O)ccc12`, the activity change was 1.59% (inactive).
Consider `Cc1ccc(C)c(N2CCN(C(=O)CCS(=O)(=O)c3cccc4nsnc34)CC2)c1`, for which the activity change was 0.345% (inactive).
The figure for `CC(C)CCn1c(=O)[nH]c(=O)c2c3c(cnc21)C(=O)CC(c1ccc(F)cc1)C3` (stereo not given) is 8.23% (inactive); for `CCOc1ccccc1NC(=O)Cc1c(C)[nH]n(-c2nc(-c3ccccc3)cs2)c1=O` it is -42.8% (active).
`CCOc1ccccc1N(CC)C(=O)Cc1noc2ccccc12`: the activity change is 1.93% (inactive).
The figure for `CC/C(=C(/c1ccccc1)c1ccc(OCC[N+](C)(C)C)cc1)c1ccccc1` is -30.9% (active); for `Cc1ccc2oc(C(=O)Nc3ccccc3F)cc(=O)c2c1` it is 7.9% (inactive).
The figure for `CCn1c(SCc2ccc(F)cc2Cl)nnc1-c1ccccn1` is -9.31% (inactive).
For `COc1ccc(NC(=O)CN(C)C(=O)c2nc(-c3ccccc3)oc2C)cc1`, the activity change was 7.53% (inactive).
Turning to `Cc1n[nH]c(=O)nc1N/N=C/c1cccs1`, the activity change is 10.4% (inactive).
The figure for `COc1ccc(-c2csc(-c3cc4c([nH]c3=O)CC(c3ccco3)CC4=O)n2)cc1F` (stereo not given) is 6.35% (inactive); for `Cc1cc(C)c(S(=O)(=O)c2ccccc2)c(OC(=O)c2c(F)cccc2Cl)n1` it is -58% (active).
Next, `COC(=O)c1ccc(C2C(C#N)=C(N)Oc3c2ccc2ccccc32)cc1` (stereo not given): -5.14% (inactive); `CN1CCN(CCCCOc2ccccc2-c2ccccc2)CC1`: -36.2% (active).
Regarding `Fc1ccc(OCc2nn3c(CSc4ccccc4)nnc3s2)cc1`, the activity change was -2.81% (inactive).
On to `O=C(COc1ccccc1C(=O)Nc1ccccc1)NC1CC1`, for which the activity change is 2.72% (inactive).
As for `c1ccc(Oc2ccc(CNc3ncccn3)cn2)cc1`, the activity change was -10.1% (inactive).
Take `O=C(O)c1c(Br)c(Br)c(Br)c(Br)c1C1c2ccc(O)cc2Oc2cc(O)ccc21`: the activity change is -47.5% (active).
The figure for `COc1cccc2cc(C(=O)N3CCN(c4cccc(C(F)(F)F)c4)CC3)c(=O)oc12` is 3.43% (inactive); for `O=C(Cc1c[nH]c2ccccc12)Nc1cc(F)cc(F)c1` it is 0.607% (inactive).
The figure for `CCc1nn2c(=O)cc(CN(CC)Cc3ccc(OC)cc3)nc2s1` is 0.31% (inactive).
Next, `CCc1nn2c(=O)cc(CN(CC)Cc3ccc(OCc4ccccc4)cc3)nc2s1`: -24.3% (inactive); `Cn1c(SCC(=O)Nc2cccc(F)c2)nc2c(=O)[nH]cnc21`: 11% (inactive); `O=C(CSc1nnnn1C1CCCC1)N1CCCC1c1ccc2c(c1)OCCCO2` (stereo not given): -4.78% (inactive).
`Cc1cc2nc(/C(C#N)=C/c3ccccc3)[nH]c2cc1C`: the activity change was 9.89% (inactive).
For the compound `O=C(O)COCCOCC(=O)O`, the activity change is -30% (active).
Regarding `C=CCOc1ccc(NC(C)=O)cc1`, the activity change is 8.6% (inactive).
In the case of `O=S(=O)(Cc1nnnn1-c1ccccc1)c1ccccc1`, the activity change was 0.923% (inactive) and -41.4% (active).
The figure for `Cc1ccc(S(=O)(=O)N2CCN(C(=O)Cc3sc(C)nc3-c3ccc(F)cc3)CC2)c(C)c1` is 1.74% (inactive) and -33% (active); for `COc1ccc2oc(=O)c(S(=O)(=O)N3CCCCCC3)cc2c1` it is -6.37% (inactive).
The figure for `CC(OC(=O)c1cccc(-n2cnnn2)c1)C(=O)Nc1ccc(N2CCOCC2)cc1` (stereo not given) is 6.53% (inactive); for `COc1cc(Cl)c(C)cc1NC(=O)C(C)N1CCN(CCc2ccccc2)CC1` (stereo not given) it is -11.8% (inactive).
Take `Cc1cc(C)cc(Nc2nc3ccccc3nc2NS(=O)(=O)c2ccccc2)c1`: the activity change was -9.61% (inactive).
For the compound `CC(=O)Nc1ccc(S(=O)(=O)NC2(C(F)(F)F)C(=O)Nc3c2c(=O)[nH]c(=O)n3Cc2ccccc2)cc1` (stereo not given), the activity change was -3.74% (inactive).
The figure for `CCc1ccc(NC(=O)CSc2nccn2Cc2ccccc2OC)cc1` is 8.74% (inactive); for `COc1ccc(OCCOC(=O)c2nn(C)c(=O)c3ccccc23)cc1` it is 0.361% (inactive).
Turning to `O=C(NC1CCCC1)c1nc(-c2cccc3[nH]ccc23)no1`, the activity change is -3.9% (inactive).
In the case of `O=C(CN1CCN(CC(=O)c2c[nH]c3ccccc23)CC1)NC1CC1`, the activity change was 0.902% (inactive).
Next, `CCCCOc1ccc(C(=O)NO)cc1`: 12.4% (inactive).
The figure for `CC(=O)NC(Cc1c[nH]c2ccccc12)C(=O)N1CCC1` (stereo not given) is -6.31% (inactive).
Next, `CCN(CC(=O)N(C)C)Cc1ccc(F)c2cccnc12`: 0.454% (inactive).
Turning to `O=C(CCc1ncc(-c2ccccc2F)o1)NCc1ccc2c(c1)OCO2`, the activity change was 9.36% (inactive).
Regarding `NS(=O)(=O)c1ccc(N2C(=O)C3C4CC(C(Br)C4Br)C3C2=O)cc1` (stereo not given), the activity change was -58.8% (active).
For the compound `CCCn1c(N)c(-c2csc(Nc3ccc(F)cc3)n2)c(=O)n(C)c1=O`, the activity change was 2.91% (inactive).
Next, `CC1=C/C(=N\NC(N)=S)C(C)C1` (stereo not given): 1.95% (inactive); `O=S(=O)(Cc1nnnn1-c1ccc(Br)cc1)c1ccc(F)cc1`: -2.83% (inactive).
Take `O=C(COc1ccccc1F)Nc1ccc(C(=O)OCc2cc(=O)n3nc(C4CC4)sc3n2)cc1`: the activity change is 0.0167% (inactive).
Next, `CC(=O)Nc1cccc(NC(=O)c2cnn(-c3ccccc3F)c2C(F)(F)F)c1C`: 9.39% (inactive); `O=C1CN(CC(=O)Nc2c(Cl)cc(Cl)cc2Cl)CCN1`: -9.74% (inactive).
The figure for `O=c1[nH]c(=O)n(Cc2ccco2)c2c1C(C(F)(F)F)(C(F)(F)F)N=C(c1ccco1)N2` is -12.6% (inactive); for `Cc1[nH]n(-c2nc(-c3ccccc3)cs2)c(=O)c1CC(=O)Nc1cccc(Cl)c1` it is -4.25% (inactive); for `Fc1ccc(-n2c(Cc3ccccc3)nnc2SCc2ccc(Br)cc2)cc1` it is 11.5% (inactive).
Next, `CCN(CC)S(=O)(=O)c1ccc(C)c(NS(=O)(=O)c2cccc(C#N)c2)c1`: -34.7% (active); `CCCn1c(SC(C)C(=O)c2ccc(Cl)cc2)n[nH]c1=O` (stereo not given): 1.73% (inactive); `COc1ccc(Oc2c(C)oc3cc(OCC(=O)N4CCC(C(N)=O)CC4)ccc3c2=O)cc1`: -1.42% (inactive).
On to `COc1ccc(Br)cc1/C=C1\Cc2ccccc2C1=O`, for which the activity change was 0.293% (inactive).
Consider `O=C(O)C1CCN(c2ccc3nnc(C(F)(F)F)n3n2)CC1`, for which the activity change is -1.19% (inactive).
Take `CSc1nnc([C@H](CC(C)C)NC(=O)OC(C)(C)C)o1`: the activity change was -6.07% (inactive).
For `Cc1ccc(NC(=O)CN(C)C(=O)c2nc(-c3ccccc3)oc2C)cc1`, the activity change is -4.78% (inactive).
As to `Cc1nc2nc(CN)nn2c(C)c1CCC(=O)NC1CCCCC1`, the activity change was 10.1% (inactive).
For the compound `CCCCCCCCCOc1ccc(C(=O)c2ccccc2)cc1`, the activity change is 2.28% (inactive).
The figure for `CCC(CC)(Cc1nc2ccccc2s1)C(=O)Nc1ccc(N2CCOCC2)cc1` is 5.36% (inactive); for `O=[N+]([O-])c1cc(S(=O)(=O)Nc2ccccc2NS(=O)(=O)c2cccs2)ccc1Cl` it is 13.9% (inactive).
Next, `CCN(CC)C(=O)c1ccc(CSC(F)F)o1`: -3.64% (inactive); `Cc1nc2cc(NC(=O)COc3ccccc3C(C)(C)C)ccc2o1`: 3.35% (inactive); `c1ccc(-c2nc(-c3ccc4c(c3)OCCCO4)cs2)nc1`: 5.7% (inactive).
Take `Cc1ccccc1CSc1nc(=O)c2c(n1C)NC(=O)CC2c1ccc(OCC(N)=O)cc1` (stereo not given): the activity change is 2.91% (inactive).
Next, `Cc1ccccc1CC(=O)Nc1ccc(N2CCOCC2)c(Cl)c1`: -4.8% (inactive); `Cc1cc(Nc2ccccc2)n2nc(Cc3ccc(Cl)cc3)nc2n1`: -32.3% (active).
The figure for `CCN(CC)S(=O)(=O)c1ccc(N2CCCC2)c(NS(=O)(=O)c2cccs2)c1` is -11.2% (inactive).
Next, `FC(F)(F)c1ccc(Cl)c(N/N=C/c2c(Cl)cccc2Cl)c1`: -0.292% (inactive).
On to `Cc1ccsc1/C=N/n1c(=S)[nH]nc(C)c1=O`, for which the activity change is -32.7% (active).
Take `COC(=O)c1cc(NCC(=O)N2CCNC2=O)ccc1Cl`: the activity change is -2.4% (inactive).
`CC(NC(=O)c1nccnc1N)c1ccco1` (stereo not given): the activity change was -5.25% (inactive).
Next, `CC(C)(C)c1ccc(-c2nnc(SCC(=O)NC(=O)NC3CCCC3)n2Cc2ccco2)cc1`: 9.16% (inactive); `Cc1nc(-c2ccc(F)cc2)c(CC(=O)Nc2cc(S(=O)(=O)N3CCCCC3)ccc2C)s1`: -0.452% (inactive).
On to `c1ccc(COc2ccc(CNc3ccccc3)cc2)cc1`, for which the activity change is -2.65% (inactive).
The figure for `CC1=C(C(=O)Nc2cccc(C)c2C)C(c2ccc(C)cc2)NC(=O)N1` (stereo not given) is -9.14% (inactive); for `O=C(Nc1ccc(N2CCOCC2)cc1)c1ccc2c(c1)S(=O)(=O)c1ccccc1C2=O` it is 0.869% (inactive); for `Oc1c(Cl)cc(Cl)c(Cl)c1Cc1c(O)c(Cl)cc(Cl)c1Cl` it is -106% (active).
Next, `Cc1ccc(C)c(-n2c3c(cc(C#N)c2=O)C(=O)CC(c2ccccc2)C3)c1` (stereo not given): -0.429% (inactive).
Next, `Cc1cc(N2CCC(C)CC2)n2nc(-c3ccccc3)nc2n1`: 7.05% (inactive).
Turning to `CCN(CC)S(=O)(=O)c1ccc(C)c(NC(=O)COc2ccc(Br)cc2Cl)c1`, the activity change was -4.43% (inactive).
Turning to `CC(C)CC(=O)Nc1ccc(N2CCCC2)cc1`, the activity change is 39.8% (inactive).
Turning to `O=C(NCc1ccco1)NNc1nc2c(-c3ccccc3)nnn2c2ccccc12`, the activity change was 0.688% (inactive).
As for `CCOc1ccccc1NC(=O)Cn1c2ncccc2c(=O)n1-c1ccc(C)c(C)c1`, the activity change is -10% (inactive).
As to `CCCn1c(N2CCN(C(=O)c3cccc(OC)c3)CC2)nc2sc3c(c2c1=O)CCCC3`, the activity change is -1.23% (inactive).
Take `CCOC(=O)C(NC(=O)c1ccccc1)C(F)(F)F` (stereo not given): the activity change is -5.84% (inactive).
The figure for `O=[N+]([O-])c1cc(S(=O)(=O)Nc2cccc(Cl)c2)ccc1N=Nc1c(O)[nH]c2ccccc12` is -42.1% (active); for `CC(=O)c1c(C)[nH]c(C)c1C` it is -0.832% (inactive).
Next, `CC(C)CC(NC(=O)COc1ccc(Oc2ccccc2)cc1)C(=O)O` (stereo not given): -0.172% (inactive).
On to `COc1cccc(-c2c(NC(=O)c3ccc(Cl)cc3)oc3ccccc3c2=O)c1`, for which the activity change was -5.8% (inactive).
In the case of `COCCCN(C)Cc1cccc(OC)c1`, the activity change is -1.41% (inactive).
As for `CCN(CC(=O)Nc1cccc(S(=O)(=O)N2CCCCC2)c1)Cc1ccccc1`, the activity change was -5.08% (inactive).
On to `CC1(C)CC(N2CCN(C(c3ccccc3)c3ccccc3)CC2)=CC(=[N+]2CCCCC2)C1`, for which the activity change is -64.6% (active).
